Each structure is given as a SMILES string. Activity calls are given as the source filed them.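 The calls were made as follows, unless noted: active = hit in primary screen, with calcium signal over 5 SD above buffer well mean in both duplicates; inactive = the rest.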

The first experiment can be described thus: calcium flux activation in mu-opioid HEK293 cells, confirmation, counter-screen for TRPC4 activator project, cell-based, HEK293 mu-opioid receptor line (AID 449723).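 Also: counter screen cells carry the mu-opioid receptor alone and lack TRPC4.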 As to conditions: Fluo-4 calcium fluorescence, at 10 µM. Background: A change in cytosolic calcium serves as a functional read-out for many receptors and channels.
As for `Cc1cc(/C=C2/C(=N)N3C(=NC2=O)SN=C3S(C)(=O)=O)c(C)n1-c1ccccc1F`, the result was inactive.

On to `Cc1ccc(O)c(CNc2nc3ccccc3[nH]2)c1`, for which the result was inactive.

Regarding `CC(Oc1ccc(Cl)cc1Cl)c1nc(-c2ccccn2)no1` (stereo not drawn), the outcome was inactive.

As to `Fc1ccccc1COc1ccccc1CNCc1ccncc1`, the result was inactive.

Regarding `CC12CC3(C)CC(C)(C1)CC(NC(=O)N1CCCC1)(C2)C3`, the result was inactive.

On to `Clc1cccc(COn2c(-c3ccc(Cl)cc3Cl)nc3ncccc32)c1`, for which the result was inactive.

Take `CC1CCN(CCCOc2ccc(OCc3ccccc3)cc2)CC1`: the outcome was inactive.

Regarding `CCN(CC)C(=O)C1CCCN(Cc2cccc(Oc3ccccc3)c2)C1` (stereo not drawn), the result was inactive.

On to `O=C(O)c1ccc(NC(=S)NC(=O)c2ccc(-c3ccccc3)cc2)cc1`, for which the result was inactive.

On to `Cc1ccc(C)c2[nH]c(=O)c(CN(Cc3nnnn3C3CCCCC3)CC3CCCO3)cc12` (stereo not drawn), for which the outcome was inactive.

With `CC(C)CN(CC(C)C)c1nc(N)c(C#N)c(CC#N)c1C#N`, the outcome was inactive.

Regarding `CC(C)Oc1cccc(C(=O)C2CCCN(Cc3cnn(C(C)C)c3)C2)c1` (stereo not drawn), the result was inactive.

Turning to `Cc1ccc(O)c(Sc2cc(C)ccc2O)c1`, the result was inactive.

On to `Cc1cccc(Cn2c(C(C)(C)C)cc3cccnc32)c1`, for which the result was inactive.

On to `Cc1cc(N2CCC(C)CC2)nc2cccc(O)c12`, for which the outcome was inactive.

Turning to `CSCCNCc1cn(-c2ccc(F)cc2F)nc1-c1ccccc1C`, the result was inactive.

For the compound `CC(/C=C1\SC(=S)N(C(C(=O)O)C(C)C)C1=O)=C\c1ccccc1` (stereo not drawn), the result was inactive.

As for `CCN(CC)CCn1c2ccccc2c2cnc(N)c(C#N)c21`, the result was inactive.

In the case of `CCOC(=O)C1CCN(CC(O)COc2ccc(C(C)(C)C)cc2)CC1` (stereo not drawn), the outcome was inactive.

On to `CCOC(=O)c1oc2ccccc2c1CN1CCCCC1`, for which the outcome was inactive.

As for `CC(C)Cc1cc(CN2CCCC(CO)(Cc3cccc(Cl)c3)C2)[nH]n1` (stereo not drawn), the result was inactive.

Consider `CCCCOc1ccc(CSCCN=C(N)N)cc1`, for which the result was inactive.

As to `N#Cc1c(NC(=O)C2CC(Cl)=CCC2C(=O)O)sc2c1CCCCC2` (stereo not drawn), the outcome was inactive.

Take `Cc1ccccc1C(=O)NC1CC2CCC(C1)N2Cc1ccccc1` (stereo not drawn): the outcome was inactive.

Consider `COc1ccc(/C=C2\SC(=S)N(C(Cc3ccccc3)C(=O)O)C2=O)cc1` (stereo not drawn), for which the result was inactive.

Regarding `Cc1cc(NCc2ccccc2)nc(N2CCOCC2)n1`, the result was inactive.

Consider `CCCc1nc(SC2CCCC2)c2c(=O)n(C)c(=O)n(C)c2n1`, for which the result was inactive.

For the compound `Fc1ccccc1Sc1ccccc1CNC1=NCCN1`, the result was inactive.

In the case of `CCc1nc2ccccc2n1Cc1ccccc1OC`, the outcome was inactive.

As for `CSc1nc(N2CCOCC2)c2c3c(sc2n1)CCCC3`, the result was inactive.

Take `COc1cccc(CNC(=O)CCC2CCCN(Cc3cc(Cl)ccc3O)C2)c1` (stereo not drawn): the result was inactive.

With `CCOC(=O)C1(Cc2ccccc2C)CCCN(Cc2ccc(NC(C)=O)cc2)C1` (stereo not drawn), the outcome was inactive.

Regarding `CCn1c(NCc2c[nH]c3ccccc23)nc2ccccc21`, the outcome was inactive.

`O=C(c1ccc2c(c1)OCO2)C1CCCN(Cc2ccccc2OC(F)F)C1` (stereo not drawn): the outcome was inactive.

`CC(C)(C)c1cc2cccnc2n1Cc1ccccc1`: the outcome was inactive.

For the compound `Cc1cccc(C)c1-n1cccc1/C=C1\SC(=S)N(c2cccc(C(=O)O)c2)C1=O`, the outcome was inactive.

Take `COc1ccc2nc(NCc3ccccc3)[nH]c2c1`: the outcome was inactive.

In the case of `Cc1ccc(C(=O)NC(=S)Nc2c(C)ccc3nsnc23)cc1`, the outcome was inactive.

For `Cc1ccccc1N1CC(O)(c2cccs2)[N+]2=C1CCCC2` (stereo not drawn), the result was inactive.

A short description of another experiment: calcium flux enhancement in mu-opioid HEK293 cells, confirmation, counter-screen for TRPC4 allosteric potentiator project, cell-based, HEK293 mu-opioid receptor line (AID 449724;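 active = calcium signal rise more than 3 SD above the low-dose agonist control mean, in both duplicate plates and the primary screen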;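 also: HEK293 cells carrying mu-opioid receptor only with no TRPC4 channel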). The note with it: Fluo-4 calcium flux, at 10 µM, compound added before EC20 DAMGO stimulus.
As to `Cc1cc(/C=C2/C(=N)N3C(=NC2=O)SN=C3S(C)(=O)=O)c(C)n1-c1ccccc1F`, the outcome was inactive.

As to `Cc1ccc(O)c(CNc2nc3ccccc3[nH]2)c1`, the result was inactive.

`CC(Oc1ccc(Cl)cc1Cl)c1nc(-c2ccccn2)no1` (stereo not drawn): the outcome was inactive.

Turning to `Fc1ccccc1COc1ccccc1CNCc1ccncc1`, the result was inactive.

As to `CC12CC3(C)CC(C)(C1)CC(NC(=O)N1CCCC1)(C2)C3`, the result was inactive.

On to `Clc1cccc(COn2c(-c3ccc(Cl)cc3Cl)nc3ncccc32)c1`, for which the outcome was inactive.

As for `CC1CCN(CCCOc2ccc(OCc3ccccc3)cc2)CC1`, the outcome was inactive.

Regarding `CCN(CC)C(=O)C1CCCN(Cc2cccc(Oc3ccccc3)c2)C1` (stereo not drawn), the result was inactive.

Consider `O=C(O)c1ccc(NC(=S)NC(=O)c2ccc(-c3ccccc3)cc2)cc1`, for which the outcome was inactive.

As for `Cc1ccc(C)c2[nH]c(=O)c(CN(Cc3nnnn3C3CCCCC3)CC3CCCO3)cc12` (stereo not drawn), the result was inactive.

As for `CC(C)CN(CC(C)C)c1nc(N)c(C#N)c(CC#N)c1C#N`, the result was inactive.

Take `CC(C)Oc1cccc(C(=O)C2CCCN(Cc3cnn(C(C)C)c3)C2)c1` (stereo not drawn): the outcome was inactive.

For the compound `Cc1ccc(O)c(Sc2cc(C)ccc2O)c1`, the outcome was inactive.

Consider `Cc1cccc(Cn2c(C(C)(C)C)cc3cccnc32)c1`, for which the result was inactive.

Regarding `Cc1cc(N2CCC(C)CC2)nc2cccc(O)c12`, the outcome was inactive.

Turning to `CSCCNCc1cn(-c2ccc(F)cc2F)nc1-c1ccccc1C`, the result was inactive.

Consider `CC(/C=C1\SC(=S)N(C(C(=O)O)C(C)C)C1=O)=C\c1ccccc1` (stereo not drawn), for which the result was inactive.

Regarding `CCN(CC)CCn1c2ccccc2c2cnc(N)c(C#N)c21`, the result was inactive.

Take `CCOC(=O)C1CCN(CC(O)COc2ccc(C(C)(C)C)cc2)CC1` (stereo not drawn): the outcome was inactive.

Regarding `CCOC(=O)c1oc2ccccc2c1CN1CCCCC1`, the result was inactive.

Regarding `CC(C)Cc1cc(CN2CCCC(CO)(Cc3cccc(Cl)c3)C2)[nH]n1` (stereo not drawn), the result was inactive.

On to `CCCCOc1ccc(CSCCN=C(N)N)cc1`, for which the result was inactive.

For `N#Cc1c(NC(=O)C2CC(Cl)=CCC2C(=O)O)sc2c1CCCCC2` (stereo not drawn), the outcome was inactive.

For the compound `Cc1ccccc1C(=O)NC1CC2CCC(C1)N2Cc1ccccc1` (stereo not drawn), the outcome was inactive.

For the compound `COc1ccc(/C=C2\SC(=S)N(C(Cc3ccccc3)C(=O)O)C2=O)cc1` (stereo not drawn), the outcome was inactive.

Consider `Cc1cc(NCc2ccccc2)nc(N2CCOCC2)n1`, for which the result was inactive.

Consider `CCCc1nc(SC2CCCC2)c2c(=O)n(C)c(=O)n(C)c2n1`, for which the outcome was inactive.

In the case of `Fc1ccccc1Sc1ccccc1CNC1=NCCN1`, the outcome was inactive.

`CCc1nc2ccccc2n1Cc1ccccc1OC`: the outcome was inactive.

Turning to `CSc1nc(N2CCOCC2)c2c3c(sc2n1)CCCC3`, the outcome was inactive.

For the compound `COc1cccc(CNC(=O)CCC2CCCN(Cc3cc(Cl)ccc3O)C2)c1` (stereo not drawn), the outcome was inactive.

In the case of `CCOC(=O)C1(Cc2ccccc2C)CCCN(Cc2ccc(NC(C)=O)cc2)C1` (stereo not drawn), the result was inactive.

Consider `CCn1c(NCc2c[nH]c3ccccc23)nc2ccccc21`, for which the outcome was inactive.

Consider `O=C(c1ccc2c(c1)OCO2)C1CCCN(Cc2ccccc2OC(F)F)C1` (stereo not drawn), for which the outcome was inactive.

With `CC(C)(C)c1cc2cccnc2n1Cc1ccccc1`, the outcome was inactive.

Take `Cc1cccc(C)c1-n1cccc1/C=C1\SC(=S)N(c2cccc(C(=O)O)c2)C1=O`: the outcome was inactive.

On to `COc1ccc2nc(NCc3ccccc3)[nH]c2c1`, for which the result was inactive.

Consider `Cc1ccc(C(=O)NC(=S)Nc2c(C)ccc3nsnc23)cc1`, for which the result was inactive.

`Cc1ccccc1N1CC(O)(c2cccs2)[N+]2=C1CCCC2` (stereo not drawn): the result was inactive.

(Values after PubChem BioAssay.)
